Assay results published in PubChem BioAssay.

Assays:
[1] = system: Botulinum neurotoxin type F light chain protease (Clostridium botulinum); assay: Botulinum neurotoxin type F light chain protease inhibition, multiplex microsphere flow cytometry, validation set (AID 588459); conditions: multiplex microsphere protease substrate cleavage assay, at 10 µM, hits give high values
[2] = molecular target: Botulinum neurotoxin type A (Clostridium botulinum) (UniProt P0DPI0); assay: BoNT/A light chain protease inhibitors, biochemical, multiplex microsphere flow cytometry, validation set (AID 588460); conditions: at 10 µM, hits give high values
[3] = molecular target: Lethal factor (Bacillus anthracis) (UniProt P15917); assay: Lethal factor protease inhibitors, Bacillus anthracis, multiplex microsphere cleavage assay, validation set (AID 588461); conditions: flow cytometry, at 10 µM, hits give high values

Measured: inhibition

Chain of Lethal factor (Bacillus anthracis) (P15917 whole entry, looked up): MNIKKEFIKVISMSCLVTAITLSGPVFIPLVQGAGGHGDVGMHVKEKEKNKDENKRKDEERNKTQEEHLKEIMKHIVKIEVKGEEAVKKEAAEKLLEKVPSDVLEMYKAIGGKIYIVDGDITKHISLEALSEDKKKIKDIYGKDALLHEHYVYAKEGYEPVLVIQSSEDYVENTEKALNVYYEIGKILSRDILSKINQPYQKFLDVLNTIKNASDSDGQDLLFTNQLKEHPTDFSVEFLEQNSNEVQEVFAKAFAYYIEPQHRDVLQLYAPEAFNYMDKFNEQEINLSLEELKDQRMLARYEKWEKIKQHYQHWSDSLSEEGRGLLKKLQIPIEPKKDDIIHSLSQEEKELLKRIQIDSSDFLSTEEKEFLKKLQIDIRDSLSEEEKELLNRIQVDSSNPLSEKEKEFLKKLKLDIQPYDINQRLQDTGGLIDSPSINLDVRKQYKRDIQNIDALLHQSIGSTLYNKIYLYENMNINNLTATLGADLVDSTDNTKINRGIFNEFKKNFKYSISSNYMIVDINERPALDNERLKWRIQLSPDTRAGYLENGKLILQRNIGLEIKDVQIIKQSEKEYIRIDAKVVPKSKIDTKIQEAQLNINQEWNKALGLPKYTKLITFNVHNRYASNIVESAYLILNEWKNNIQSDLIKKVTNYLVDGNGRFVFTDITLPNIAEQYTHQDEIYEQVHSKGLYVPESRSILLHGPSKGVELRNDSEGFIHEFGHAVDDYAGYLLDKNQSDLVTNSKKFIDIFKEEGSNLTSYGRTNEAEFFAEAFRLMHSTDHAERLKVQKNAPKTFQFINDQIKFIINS
Chain of Botulinum neurotoxin type A (Clostridium botulinum) (P0DPI0 whole entry, looked up): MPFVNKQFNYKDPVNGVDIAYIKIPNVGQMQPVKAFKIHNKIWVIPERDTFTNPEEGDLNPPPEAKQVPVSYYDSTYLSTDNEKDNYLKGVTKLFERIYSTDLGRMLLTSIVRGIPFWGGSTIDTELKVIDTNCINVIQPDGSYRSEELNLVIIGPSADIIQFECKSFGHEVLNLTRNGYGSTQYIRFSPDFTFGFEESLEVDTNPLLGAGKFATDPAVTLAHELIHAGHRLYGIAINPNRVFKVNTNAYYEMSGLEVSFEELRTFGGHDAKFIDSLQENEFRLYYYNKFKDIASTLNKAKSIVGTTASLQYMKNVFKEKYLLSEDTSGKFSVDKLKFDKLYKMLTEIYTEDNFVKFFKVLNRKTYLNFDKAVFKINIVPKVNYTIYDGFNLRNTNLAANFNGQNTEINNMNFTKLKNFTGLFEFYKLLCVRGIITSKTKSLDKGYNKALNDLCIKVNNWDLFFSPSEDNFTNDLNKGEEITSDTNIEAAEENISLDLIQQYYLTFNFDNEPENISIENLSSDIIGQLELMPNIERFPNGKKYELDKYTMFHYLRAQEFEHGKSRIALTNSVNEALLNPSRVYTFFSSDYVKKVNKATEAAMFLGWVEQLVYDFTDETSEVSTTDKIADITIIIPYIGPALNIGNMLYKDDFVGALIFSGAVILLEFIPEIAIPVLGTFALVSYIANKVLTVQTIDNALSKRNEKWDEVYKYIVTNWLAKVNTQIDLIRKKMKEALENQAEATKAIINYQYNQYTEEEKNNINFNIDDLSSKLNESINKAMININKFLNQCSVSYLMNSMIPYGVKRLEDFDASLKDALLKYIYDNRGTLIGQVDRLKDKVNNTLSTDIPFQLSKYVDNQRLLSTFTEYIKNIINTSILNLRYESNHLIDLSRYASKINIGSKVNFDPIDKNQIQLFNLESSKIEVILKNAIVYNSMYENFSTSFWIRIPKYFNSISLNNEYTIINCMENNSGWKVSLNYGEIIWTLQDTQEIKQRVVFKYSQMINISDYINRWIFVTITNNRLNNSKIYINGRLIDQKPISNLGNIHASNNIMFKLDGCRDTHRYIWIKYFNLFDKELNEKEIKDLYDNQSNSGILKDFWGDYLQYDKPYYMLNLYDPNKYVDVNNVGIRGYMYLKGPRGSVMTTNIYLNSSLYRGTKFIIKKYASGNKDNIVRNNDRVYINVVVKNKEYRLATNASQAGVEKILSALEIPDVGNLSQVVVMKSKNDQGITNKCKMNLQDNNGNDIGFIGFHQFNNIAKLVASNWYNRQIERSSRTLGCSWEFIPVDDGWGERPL

O=C(Nc1ccc(F)c([N+](=O)[O-])c1)c1ccc2c(c1)OCCO2
inactive: [1] -3.7% | [2] -2.7% | [3] -7.5%

Nc1ccc(S(=O)(=O)NC(=O)c2ccccc2)cc1
inactive: [1] 1.2% | [2] 1.3% | [3] -2.7%

CC(C)=CC/C=C1\CCC(C(=O)O)C(C(=O)O)C1 (configuration not stated)
inactive: [1] -1.1% | [2] -1.6% | [3] -3.4%

COc1cc2c(cc1OC)C(c1cc3ccccc3oc1=O)=NC(C)(C)C2
inactive: [1] 0.9% | [2] 0% | [3] 0%

CCC1(c2ccccc2)NC(=S)N(c2ccc(C)c(C)c2)N1 (configuration not stated)
inactive: [1] 1% | [2] -0.8% | [3] -3%

CCn1c(SCC(=O)c2ccccc2)nc2ccccc2c1=O
inactive: [1] -3% | [2] -0.1% | [3] -5.1%

COC(=O)C1=C(C)NC(C)=C(C(=O)OCCN(C)Cc2ccccc2)C1c1cccc([N+](=O)[O-])c1 (configuration not stated)
inactive: [1] -2.1% | [2] -0.8% | [3] -3.7%

COc1ccc(Br)cc1C(=O)Nc1ccc(C(=O)O)cc1
inactive: [1] 1% | [2] 1% | [3] -2.2%

CN(C)CCCNc1ncnc2c1cnn2-c1ccccc1
inactive: [1] 0.3% | [2] -0.3% | [3] -4%

CC(=O)c1cc2c(cc1NC(=O)c1ccco1)OCCO2
inactive: [1] -1.7% | [2] -1.3% | [3] -1.9%

CN(C)C(=O)Oc1ccc[n+](C)c1
inactive: [1] -1.5% | [2] -0.6% | [3] -0.5%

CCOC(=O)c1cnc2ccccc2c1NCCO
inactive: [1] -1.1% | [2] 0% | [3] 5.8%

O=C1CN(O)C=C2N=c3ccccc3=C2N1c1ccc([N+](=O)[O-])cc1
inactive: [1] -2.6% | [2] -2.1% | [3] -4.4%

NCCOc1ccccc1OCCN
inactive: [1] 1.6% | [2] -0.4% | [3] -4.4%

C1CCC(C(CC2CCCCN2)C2CCCCC2)CC1 (configuration not stated)
inactive: [1] -7.7% | [2] 0.4% | [3] -14.1%

COC(=O)c1cc(C(=O)NCCC(C)C)cc([N+](=O)[O-])c1
inactive: [1] -5.3% | [2] -2.3% | [3] 2.1%

CC(=O)N1CCN(c2ccc(NC(=O)/C=C/c3ccccc3)cc2)CC1
inactive: [1] 4.3% | [2] -0.3% | [3] -2.2%

Cc1ccnc2c1NC(=O)c1cccnc1N2C1CC1
inactive: [1] 0.7% | [2] -0.1% | [3] -4.5%

O=C(COc1cc(O)c2c(=O)c3ccccc3oc2c1)OCc1ccccc1
inactive: [1] 1.4% | [2] 0.2% | [3] 1.6%

CCCC(=O)Nc1ncnc2c1ncn2[C@@H]1O[C@@H]2COP(=O)(O)O[C@H]2[C@H]1OC(=O)CCC
inactive: [1] -0.5% | [2] -1% | [3] -2.7%

CN(C)CCCN1c2ccccc2Sc2ccccc21
inactive: [1] -0.5% | [2] -0.5% | [3] -3.7%

CCN(CCCc1ccccc1)CCCc1ccccc1
inactive: [1] 1% | [2] -0.4% | [3] -2.4%

CCc1cc2c(=O)c(-c3ccc4c(c3)OCCO4)coc2c(CN2CCCCC2C)c1O (configuration not stated)
inactive: [1] 2.5% | [2] 0.3% | [3] -1%

CC(C(=O)O)c1ccc(-c2ccccc2)c(F)c1 (configuration not stated)
inactive: [1] 5.7% | [2] 0.5% | [3] 5.7%

CC(=O)[C@H]1[C@H](C#N)C[C@H]2[C@@H]3CC=C4C[C@@H](O)CC[C@]4(C)[C@H]3CC[C@@]21C
inactive: [1] 4.5% | [2] 1.4% | [3] 4.8%

O=C(NCCO)c1ccc(Cl)c(Cl)c1
inactive: [1] -0.2% | [2] -0.6% | [3] -2.2%

CCOCC(=O)Nc1nc2ccccc2s1
inactive: [1] -2.1% | [2] 1.5% | [3] -0.2%

CC(=O)O[C@H]1CSC[C@H]1NC(=O)c1ccccc1
inactive: [1] -2.6% | [2] -1.2% | [3] -4.4%

Cn1cc(/C=C/C(=O)c2ccccc2)c2ccccc21
inactive: [1] -4.2% | [2] -0.5% | [3] -5.4%

CCC(C(=O)Nc1ccc2c(c1)OCCO2)c1ccccc1 (configuration not stated)
inactive: [1] 0.7% | [2] -0.2% | [3] -1.8%

C[C@H](NC(=O)OC(C)(C)C)C(=O)NCC1CCC(C(=O)O)CC1 (some centres not stated)
inactive: [1] 2.7% | [2] -2.2% | [3] -1.1%

C#CCN1C(=O)C(O)(CC(=O)c2ccc(OC)c(OC)c2)c2ccccc21 (configuration not stated)
inactive: [1] 2.3% | [2] -1.3% | [3] 2%

O=C(NNC(=O)c1cccs1)c1ccco1
inactive: [1] 1.9% | [2] -2.8% | [3] 0.2%

CC(C)c1ccc2[nH]c3c(c2c1)CCCC3=O
inactive: [1] 0.3% | [2] -0.8% | [3] -3.4%

CCOC(=O)COc1ccc2c(=O)c(-c3ccccc3)coc2c1
inactive: [1] -1.6% | [2] 1.3% | [3] 1%

CC1(C)CC(O)(CNCc2ccc3c(c2)OCO3)CCO1 (configuration not stated)
inactive: [1] -3.2% | [2] -0.9% | [3] 1.2%

CN(C)CCOC(c1ccccc1)c1ccccc1
inactive: [1] -0.7% | [2] 0.3% | [3] -5%

CCOC(=O)Cn1c(C)cc(=O)c2ccccc21
inactive: [1] 6.3% | [2] 1.7% | [3] 9.6%

COc1ccc(O)c(C(=O)/C=C/c2cc3ccccc3o2)c1
inactive: [1] -0.1% | [2] 0% | [3] -3.5%

C[C@H]1C[C@H]2[C@@H]3CCC4=CC(=O)C=C[C@]4(C)[C@@]3(Cl)[C@@H](O)C[C@]2(C)[C@@]1(O)C(=O)CO
inactive: [1] 4.5% | [2] -0.1% | [3] 2.1%

COc1ccc(CNC(=O)C2CCCN2C)cc1OC (configuration not stated)
inactive: [1] 0.4% | [2] -2.5% | [3] 6.2%

O=C(/C=C/c1ccc(Cl)cc1)NCCc1ccccc1
inactive: [1] -4% | [2] 0.4% | [3] 2.3%

CCN(CC)CCN1C(=O)C(=O)/C(=C(/O)c2c(C)[nH]c(C(=O)OC)c2C)C1c1cccnc1 (configuration not stated)
inactive: [1] -1.7% | [2] -0.9% | [3] -4.4%

CCn1c(/C=C/c2ccccc2)nc2ccccc2c1=O
inactive: [1] 2.4% | [2] -1.7% | [3] 7.2%

OCCN(CCO)c1nc(N2CCCCC2)c2nc(N(CCO)CCO)nc(N3CCCCC3)c2n1
inactive: [1] 4.8% | [2] 0.9% | [3] 8.5%

Cn1c(=O)c2c(ncn2Cc2ccccc2)n(C)c1=O
inactive: [1] 3.3% | [2] 3% | [3] 7.6%

CC(=O)c1c(C)c(C)c2n1CCn1c(C)ccc1-2
inactive: [1] -0.2% | [2] -0.1% | [3] 0.9%

O=C(O)c1ccc(OCCn2ccnc2)cc1
inactive: [1] 2.9% | [2] -0.2% | [3] -0.6%

CC(C)(C)OC(=O)NCCC(=O)Oc1ccc2ccc(=O)oc2c1
inactive: [1] -1.5% | [2] -0.8% | [3] 0.5%

CC(=O)N(C(C)=O)c1nc2nc(C)cc(C)n2n1
inactive: [1] 5.2% | [2] 0.6% | [3] 1.4%

COc1cc2nc(-c3ccccc3)nc(N3CCCC3)c2cc1OC
inactive: [1] -1.8% | [2] -1.5% | [3] -4.3%

COc1cc2c(cc1OC)C(=S)NC(C)(C)C2
inactive: [1] 2.8% | [2] -0.8% | [3] 2.9%

O=C(Nc1ccc(Cl)cn1)Nc1ccccc1Cl
inactive: [1] 2.9% | [2] 0.2% | [3] -4.9%

Cc1cc(C(=O)Nc2ccccc2C(=O)N2CCCCC2)ccc1[N+](=O)[O-]
inactive: [1] 2.8% | [2] 2.4% | [3] -0.1%

CC(C)N(Cc1nccn1C)C(=O)CC1C(=O)NCCN1Cc1ccccc1C(F)(F)F (configuration not stated)
inactive: [1] -1.2% | [2] -0.8% | [3] 0.4%

CC(CCCC(C)(C)O)NC(=O)c1ccc(OC2CCN(C(=O)C3CC3)CC2)cc1 (configuration not stated)
inactive: [1] 0.1% | [2] 0.7% | [3] 1%

C#C[C@]1(O)CC[C@H]2[C@@H]3CCC4=C(CCC(=O)C4)[C@H]3CC[C@@]21C
inactive: [1] 0.3% | [2] 0.1% | [3] 0.8%

COc1ccc(CN2CCC(=O)NC2=O)cc1
inactive: [1] -2.3% | [2] -0.1% | [3] -3.5%

COc1ccccc1/C=C/C(=O)c1c2c(c(C)[nH]c1=O)CCCC2
inactive: [1] -1.3% | [2] 0.5% | [3] -5.8%
